Screening data from PubChem BioAssay.
This excerpt belongs to a sample that is enriched for hits.
Tb PGK inh: blocks T. brucei phosphoglycerate kinase; 380,000 compounds, 0.043% hits; P07378; Potency, µM (top dose mostly 57.5 µM), without a hit: at the highest dose activity change, negative = inhibition, hits mostly inhibitors; AID 602233; PGK/GAPDH coupled, Kinase-Glo luminescence, 60 min; further: potency means the concentration at half of the fitted maximal effect; nearly all actives have a fitted effect of over 60% in size
Target sequence (P07378 whole entry, looked up): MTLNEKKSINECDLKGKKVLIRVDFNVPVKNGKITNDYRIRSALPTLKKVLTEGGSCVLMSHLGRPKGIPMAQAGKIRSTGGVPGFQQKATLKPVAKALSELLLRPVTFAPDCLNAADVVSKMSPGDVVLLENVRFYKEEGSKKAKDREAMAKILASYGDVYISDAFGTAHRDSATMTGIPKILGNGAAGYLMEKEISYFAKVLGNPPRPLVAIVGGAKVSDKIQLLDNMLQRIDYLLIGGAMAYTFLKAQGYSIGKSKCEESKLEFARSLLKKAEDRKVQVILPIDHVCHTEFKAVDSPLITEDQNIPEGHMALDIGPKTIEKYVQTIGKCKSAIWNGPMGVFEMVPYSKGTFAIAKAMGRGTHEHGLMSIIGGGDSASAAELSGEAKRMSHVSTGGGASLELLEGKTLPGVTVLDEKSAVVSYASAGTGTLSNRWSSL
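Recombinant glycosomal PGK reaction used 1,3-bisphosphoglycerate generated in-well by GAPDH (100nM final) in 100mM TEA pH 7.6, 5mM MgCl2, 0.01% Tween-20. After 60 minutes at room temperature, ATP was read by Kinase-Glo Plus luminescence end-point.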
Pin1 inhibitor: inhibitors of human Pin1 | Pin1 FP peptide displacement, HiFluor488, 10 min | Potency, µM (doses to about 115 µM), inactives show at the top dose activity, negative = inhibition, hits mostly inhibitors | 390,000 compounds, 0.009% hits | AID 504891; active means well fitted inhibition curve with a large enough effect in the polarisation, with a control signal flat, not every such curve was filed as active; inconclusive means small, poorly fitted or top-dose-only effect, or effect the other way, or a change in a side signal; inactive means no such curve, though single readings can be large or run the other way; the % refers to the polarisation; further: potency means the concentration at half of the fitted maximal effect
PI4K2A inh: inhibitors of human PI4K2A. purified PI4K2A, ADP-Glo luminescence, 1 h; stronger effect = lower value. activity change, negative = inhibition, % at 76.9 µM. 420,000 compounds, 0.13% hits. AID 1346378; in the data active means activity change below about -50%; inconclusive means mostly about -30% to -49%;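 further: -100% = wells without enzyme as full effect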
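PI4K2A activity was measured by ADP-Glo luminescence: enzyme (4 ug/mL stock) and phosphatidylinositol (1.2 mM stock) in Tris pH 7.5/MgCl2/EGTA/Triton X-100 buffer were reacted with ATP (300 microM stock) for one hour at ambient temperature.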
Tb PFK inh: T. brucei PFK enzyme inhibition. O15648. T. brucei PFK, ADP-Glo luminescence. Potency, µM (series often up to 57.5 µM), for inactives: at the top dose activity, negative = inhibition, hits mostly inhibitors. 330,000 compounds, 0.17% hits. AID 485367;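 further: potency means the concentration at half of the fitted maximal effect; 0% = uninhibited 1x PFK enzyme wells and -100% = no-enzyme wells; nearly all actives have a fitted effect of over 60% in size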
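1.25 nM PFK with 0.5 mM F6P and 0.1 mM ATP in 0.1 M TEA pH 8.0, 5 mM MgCl2, incubated 45 min at room temperature; ADP measured by ADP-Glo luminescence; compounds titrated up to 57 uM.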
PI5P4Ka inh: blocks human PI5P4K alpha kinase activity; P48426; PI5P4Kalpha enzyme, ADP-Glo luminescence, 60 min; stronger effect = lower value; max response, %; 330,000 compounds, 1.2% hits; AID 652105; active means max response of -50% or lower; inconclusive means between -30% and -50%; inactive means -30% or higher; further: value at the top dose of about 77 µM
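qHTS, 1536-well: enzyme/substrate mix, compound by pin tool, 5 microM ATP final; RT 60 min; ADP-Glo reagents 1 (45 min) then 2 (30 min); luminescence.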
ADP-Glo interf: counter-screen for PI5P4K inhibitors: ADP-Glo detection interference, no enzyme. ADP-Glo detection counter-screen, luciferase luminescence, no enzyme. 1,100 tested, under 10 active. AID 743285. shares compounds with PI5P4Ka inh. Potency, µM (titrated, usually from 76.9 µM), inactives show at the highest dose activity change, negative = inhibition, most hits filed as inhibitors
An asterisk follows results filed as active; i = inactive; ? = inconclusive; . = not tested or not shown. Unless noted, the call rests on the fitted dose curve; in most records, active means well fitted curve in the direction sought with a large enough effect; inconclusive means small, poorly fitted or top-dose-only effect, or another doubt; inactive means no such curve, though single readings can be large; an effect the other way counts as inactive or inconclusive. Unless noted, on the % scale 0 is the no-effect control and ±100 the full control effect.

SMILES | Tb PGK inh | Pin1 inhibitor | PI4K2A inh | Tb PFK inh | PI5P4Ka inh | others
Cn1ccc(=S)c2ccccc21 | 1.0% | -0.2% | -8.7 | -26.7% | -73.1*
CC(C)(C)OC(=O)n1c2ccsc2c2cnn(Cc3ccccc3F)c(=O)c21 | . | 1.1% | . | . | .
CCS(=O)(=O)Nc1ccc(-c2nc3cccnc3s2)cc1 | -2.1% | 11.8% | -10.5 | -2.3% | -59.5* | ADP-Glo interf=-8.6%
O=C1NN(c2ccccc2)C(=O)/C1=C\c1ccc2c(c1)OCO2 | i | . | -5.2 | 1.0% | 1.8
Cn1nnc(NC(=O)/C=C/c2ccco2)n1 | -2.9% | -2.5% | 2.3 | -1.6% | 0.0
NS(=O)(=O)c1ccc2c(c1)C1C=CCC1C(C1CC=CCC1)N2 (stereo not drawn) | -3.5% | ? | -12.5 | -6.1% | -79.8* | ADP-Glo interf=-12.6%
COc1c(C)c2c(c(O)c1C/C=C(\C)CCC(=O)OCCN1CCOCC1)C(=O)OC2 | . | . | -0.9 | . | .
Cn1c(Br)nc2c1c(=O)n(Cc1ccccc1)c(=O)n2C | -0.2% | 4.1% | 2.8 | -0.9% | 1.6
S=C(Nc1ccc(N2CCOCC2)cc1)Nc1ccc2nc(-c3ccco3)c(-c3ccco3)nc2c1 | -3.1% | ? | ? | 0.5% | -78.1*
CC(=O)N1CCCc2cc(S(=O)(=O)Nc3ccc(C)c(C)c3)ccc21 | . | 2.5% | . | . | .
NC1CCN(c2nc(-c3ccc(Br)cc3)cs2)CC1 | . | -15.9% | . | . | .
CC(C)CCCC(C)NCCC(C)C (stereo not drawn) | . | . | -0.6 | . | .
CC(C)Cc1ccc(C(C)C(=O)OCc2ccccn2)cc1 (stereo not drawn) | . | . | 1.0 | . | .
CCCC(=O)OC12CCCN(C1)/C(=C/c1cccc(N(C)C)c1)C2 (stereo not drawn) | . | . | 3.4 | . | .
C#CCOCCOCCOCCNc1nc(N2CCN(C(=O)Cn3cc(CC(C)O)nn3)CC2)nc(N2CCN(C(=O)[C@H](C)n3cc(CCCN=C(N)N)nn3)CC2)n1 (stereo partly drawn) | -5.0% | -5.1% | -8.7 | -10.3% | -79.9*
C#CCOCCOCCOCCNc1nc(N2CCN(C(=O)CCCCCCCCCCNC(=O)[C@H](CCCCN)n3cc(CCO)nn3)CC2)nc(N2CCN(C(=O)CCCCCCCCCCNC(=O)[C@@H]([C@H](C)O)n3cc(C)nn3)CC2)n1 | 1.2% | 10.9% | -3.8 | 0.0% | -84.0*
COC(=O)C1=C(C)N(CCCC(=O)O)C(=O)NC1c1ccccc1OS(=O)(=O)c1ccccc1[N+](=O)[O-] (stereo not drawn) | -0.6% | -6.1% | 0.8 | . | -83.9*
Oc1c(Cl)cc(Cl)cc1C=Nc1ccc(Br)cc1 | -9.2% | ? | -3.8 | -13.8% | -54.6*
CCc1sc(C(=O)Nc2ccc3c(c2)OCO3)cc1C | -4.5% | ? | -11.9 | -11.2% | -71.8* | ADP-Glo interf=5.4%
C#CCN1C(=O)S/C(=C\c2ccc(-c3ccc(C(=O)O)cc3C)o2)C1=O | ? | -3.4% | -2.9 | -11.4% | -57.0* | ADP-Glo interf=1.5%
O=c1c2ccccc2nc2sc(Nc3cccc(N4CCNCC4)c3)nn12 | . | 21.4% | . | . | .
CN(C)c1ccc(C(=C2C=CC(=[N+](C)C)C=C2)c2ccc(N(C)C)cc2)cc1 | . | . | -59.0* | . | .
Cc1ccccc1N1CC(C(=O)Nc2nnc(SCC(=O)Nc3nccs3)s2)CC1=O (stereo not drawn) | -3.7% | 36.6% | -3.3 | -4.9% | ? | ADP-Glo interf=-9.1%
Cc1nonc1C(=O)N/N=C/c1ccc(O)c(O)c1 | ? | -5.6% | -62.4* | -12.2% | -17.2
O=C(COC(=O)c1cccc(S(=O)(=O)N2CCN(c3ccccc3)CC2)c1)NCc1ccco1 | ? | -12.4% | -13.2 | ? | -54.5* | ADP-Glo interf=-2.7%
SMILES | Tb PGK inh | Pin1 inhibitor | PI4K2A inh | Tb PFK inh | PI5P4Ka inh | others
CCOC(=O)C1=C(C)N=c2s/c(=C\c3ccc(OCC(=O)O)cc3)c(=O)n2C1c1ccc(Cl)cc1 (stereo not drawn) | ? | ? | -21.0 | ? | 0.4
COc1cc(F)c(S(=O)(=O)N2CCN(S(=O)(=O)c3cccc(N)c3)CC2)c(F)c1 | . | 2.6% | . | . | .
COc1ccc2nc(-c3ccco3)c(-c3ccco3)nc2c1 | -16.3% | . | -3.2 | -7.5% | -57.9* | ADP-Glo interf=-3.2%
c1ccc(C2=NCCCO2)cc1 | i | . | 5.3 | . | -1.3
COc1n[nH]c(C(=O)Nc2nc3ccccc3s2)c1[N+](=O)[O-] | i | -1.4% | -1.1 | -1.4% | -53.8* | ADP-Glo interf=1.9%
Cc1c(O)cc2c(c1O)C(=O)CC(c1ccc(O)cc1)O2 (stereo not drawn) | -25.6% | ? | ? | 5.4% | -79.9*
Cc1ccn2c(NC3CCCC3)c(-c3cccs3)nc2c1 | 0.2% | 0.2% | -1.1 | -1.6% | -65.5* | ADP-Glo interf=-4.8%
